# Measurements from the supplement of paper PMC9477273.
# Tested on: DRIVER-selected RNA biosensor (aptazyme) pool
# Assay: maximum fold change of ribozyme cleavage across biosensor pool versus no-compound control; higher = stronger biosensor response (ligand inhibits cleavage)
# Details: 10 µM
# Method in brief: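 A pool of 1,730 ribozyme biosensors, resynthesized on an array, was transcribed with T7 at 37°C for 15–30 min in 9 mM rNTPs, with one compound present at a final 10 µM (added from a 10x DMSO stock). Reverse transcription followed at 50°C, and the cleaved and uncleaved products were PCR-barcoded and counted by Illumina sequencing. The reported fold change of cleavage is the highest value across all biosensors, taken as the ratio of cleaved:uncleaved read fractions relative to a no-compound condition and corrected with reference sequences.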
row,Compound,maximum fold change
1,COc1cc(C(=O)N(Cc2ccccc2F)C2CCS(=O)(=O)C2)cc(OC)c1OC (stereo unspecified),2.18
2,O=C(Cn1ccc2cc(S(=O)(=O)N3CCCC3)ccc21)NC1CC1,2.36
3,Cc1ccc(-c2noc(CCC(=O)NCCN3CCOCC3)n2)cc1,3.61
4,Cc1ccccc1-c1nc(CS(=O)(=O)CC(=O)NC2CCCCC2C)c(C)o1 (stereo unspecified),2.07
5,Cc1ccn2c(=O)c(C(=O)Nc3cccnc3)cnc2c1,10.8
6,Cc1c[n+]([O-])n(-c2ccc(C(=O)O)cc2)n1,2.15
7,Cc1ccc(NC(=O)c2cc3c(=O)oc4ccccc4c3s2)nc1,6.76
8,N/C(=N\OC(=O)N1CCOCC1)c1ccccn1,2.1
9,CCOc1cc2c(cc1OCC)C1C(C(=O)NCc3cccnc3)c3ccccc3C(=O)N1CC2 (stereo unspecified),4.02
10,O=C1Nc2cc(C(=O)N3CCN(c4ccco4)CC3)ccc2N/C1=C\C(=O)c1ccc(Cl)cc1,5.38
11,CCOC(=O)c1c(C)c(-c2ccccc2)n(CC(=O)NCCN(C)C)c1C,2.04
12,CCN(Cc1ccccc1)Cc1csc(C)c1C,3.07
13,CC1CCN(CCCNC(=O)c2ccc(CS(=O)(=O)Cc3ccc(Cl)cc3)o2)CC1,2.2
14,COCCNC(=O)c1ccc(CS(=O)Cc2ccc(Cl)cc2)o1 (stereo unspecified),3.58
15,CCCCOc1ccc(CNC2=NS(=O)(=O)C(c3ccc(C(C)C)cc3)=C2C)cc1,3.52
16,Cc1c(CNC(C)CCc2ccccc2)c(C(=O)O)c(C)n1Cc1cccc(Cl)c1 (stereo unspecified),4.02

row,Compound,maximum fold change
1,O=C(CCNC(=O)Cn1cnc2sc3c(c2c1=O)CCCC3)NCC1CCCO1 (stereo unspecified),3.04
2,Cc1ccc(S(=O)(=O)NCC2CCC(C(=O)NCC(C)c3ccccc3)CC2)cc1 (stereo unspecified),4.21
3,CC1=[N+](CCCS(=O)(=O)O)SC2C=CC(Cl)=CC12 (stereo unspecified),1.77
4,O=C(c1ccccc1O)N1CCOCC1,1.99
5,c1ccc2nc3c(nc2c1)c1ccccc1n3CN1CCCCC1,10.9
6,CC1CCN(S(=O)(=O)c2ccc3c(ccn3CC(=O)NCc3ccc(OC(C)C)cc3)c2)CC1,2.62
7,COc1cc(-c2nc3n(n2)C(c2ccncc2)C(C(N)=O)=C(C)N3)cc(OC)c1OC (stereo unspecified),2.35
8,Cc1ccc(S(=O)(=O)NC(CC(=O)O)c2cccs2)cc1 (stereo unspecified),2.72
9,COc1ccc(C=C2C(=O)c3ccccc3C2=O)c(C)c1,2.53
10,Cc1ccc(CNc2nc3ccc(C)cc3n3cnnc23)cc1,2.77
11,Cc1ccc(CNC(=O)c2cc3c(=O)oc4ccccc4c3s2)o1,3.09
12,CN1C(=O)c2ccccc2C(C(=O)O)C1c1c[nH]c2ccccc12 (stereo unspecified),2.39
13,Cc1oc2ncn3nc(-c4ccc(F)cc4)nc3c2c1C,10.5
14,Cc1oc(-c2ccccc2F)nc1CS(=O)(=O)CC(=O)NC1CCCC(C)C1C (stereo unspecified),4.66
15,CN(Cc1ccccc1)C(=O)CCc1nc(CN2CCN(C(=O)c3noc4c3CCCC4)CC2)no1,4.1
